± gives the standard deviation of the averaged measurements.
system: AEK1 (Tb927.3.2440); assay: percent reduction in TR-FRET probe signal relative to DMSO control; higher = stronger displacement of ATP-site probe (binding); details: 1 µM; incubation time 1 h

Row | Structure (SMILES) | percent reduction in TR-FRET probe signal
1 | COc1ccc(-c2ccc3c(N4CCOC[C@@H]4C)nc(N4CCOC[C@@H]4C)nc3n2)cc1CO | -7.43 ± 5.2%
2 | Nc1ccc(-c2ccc3ncc4ccc(=O)n(-c5cccc(C(F)(F)F)c5)c4c3c2)cn1 [Torin 2] | 1.07 ± 4.9%
3 | C=CC(=O)Nc1cccc(Nc2nc(Nc3ccc(Oc4ccnc(C(=O)NC)c4)cc3)ncc2F)c1 | -4.93 ± 4.3%
4 | CCO.N#CC(=C(\N)Sc1ccccc1N)/C(C#N)=C(/N)Sc1ccccc1N | 0.443 ± 7.1%
5 | O=C(Nc1ccc(OC(F)(F)F)cc1)c1sccc1NCc1ccnc2ccccc12 | -8.08 ± 5.7%
6 | CCc1cccc(CC)c1NC(=O)N1Cc2[nH]nc(NC(=O)c3ccc(N4CCN(C)CC4)cc3)c2C1 | 29.3 ± 8.1%
7 | C[C@@H]1COCCN1c1cc(C2(S(C)(=N)=O)CC2)nc(-c2ccnc3[nH]ccc23)n1 (stereo not given in full) | 8.44 ± 6%
8 | C=CC(=O)Nc1cc(Nc2nccc(-c3cn(C)c4ccccc34)n2)c(OC)cc1N(C)CCN(C)C | -8.86 ± 8.3%
9 | COc1ccccc1-c1cc(Nc2cccc(CS(N)(=O)=O)c2)ncn1 | -8.94 ± 6.4%
10 | CN(C)CCCn1cc(C2=C(c3c[nH]c4ccccc34)C(=O)NC2=O)c2ccccc21 | 8.74 ± 7.2%
11 | Cc1ccccc1CN1C2=NCCN2C(=O)C2=C1CCN(Cc1ccccc1)C2 [TIC10 Analogue] | -7.4 ± 3.3%
12 | CC(C)(O)CNc1ncc(-c2ccnc(Nc3ccnc(Cl)c3)n2)c(CC2CC2)n1 | 4.25 ± 12%
13 | Nc1nc(Nc2ccc(S(N)(=O)=O)cc2)nn1C(=O)c1c(F)cccc1F | 27.8 ± 16%
14 | CC1=C(C(=O)Nc2cc3cn[nH]c3cc2F)C(c2ccc(C(F)(F)F)cc2)CC(=O)N1 (stereo not given) | -2.47 ± 11%
15 | COc1ccc(-c2ccc3c(N4CCOCC4)nc(N4C[C@@H](C)O[C@@H](C)C4)nc3n2)cc1CO | -3.76 ± 6.3%
16 | O=C(NOCC1CC1)c1ccc(F)c(F)c1Nc1ccc(I)cc1Cl | 5.58 ± 12%
17 | C=CCc1ccc(O)c(-c2ccc(O)c(CC=C)c2)c1 [Honokiol] | 1.65 ± 8.9%
18 | CNC(=O)CN1CCC(Oc2cc3c(Nc4cccc(Cl)c4F)ncnc3cc2OC)CC1 [Sapitinib (AZD8931)] | -5.78 ± 5.4%
19 | COc1cc2nccc(Oc3ccc(NC(=O)Nc4cc(C)on4)c(Cl)c3)c2cc1OC [Tivozanib (AV-951)] | -2.48 ± 4.1%
20 | O=C(c1ccc(/C=C/c2n[nH]c3ccccc23)cc1)N1CCNCC1 | 51.6 ± 14%
21 | O=C(O)c1ccc(Nc2ncc3c(n2)-c2ccc(Cl)cc2C(c2c(F)cccc2F)=NC3)cc1 | -4.14 ± 5.4%
22 | O=C1Nc2ccc(I)cc2/C1=C/c1cc(Br)c(O)c(Br)c1 | 8.22 ± 8.7%
23 | CN1CCN(c2ccc(-c3ccncc3-c3cc(F)c(O)c(F)c3)cc2)CC1 | 1.75 ± 5.2%
24 | CC(C)(CCCCCC(O)CCCCCC(C)(C)C(=O)O)C(=O)O | 0.88 ± 3.4%
25 | COc1cc2nccc(Oc3ccc(NC(=O)NC4CC4)c(Cl)c3)c2cc1C(N)=O [Lenvatinib (E7080)] | 1.41 ± 13%
